Several values for one entry are separate records, joined by “and”; a condition that tells them apart may be missing. Identical values can stand only once. For some of these results: Entries with a potency or affinity are not part of this list. Some compounds were tested as several samples or in several runs, with calls that do not always agree. Activity calls are given as the source filed them. Unless noted, the rule behind the calls is not given here.
How the values were obtained:
[1] = antimalarial activity against Dd2 strain (AID 2302;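 active = growth inhibition above 50% at the single 2 µM test dose, taken to imply half-maximal potency below 2 µM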;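 note: 0% = DMSO untreated growth and 100% = chloroquine plus artemisinin killed control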); settings: P. falciparum Dd2 in RBCs, LDH growth readout, 72 h; at 2 µM; stronger effect = higher value
[2] = human hepatoma cell viability loss – ATP luminescence, cytotoxicity control for P. falciparum antimalarial project, primary screen (AID 2303;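 active = inhibition above 50%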;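 note: 0% = DMSO wells and 100% = digitonin-killed cells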); settings: HepG2 viability, 24-48 h, at 10 µM, stronger effect = higher value
[3] = target: L-lactate dehydrogenase (Plasmodium falciparum (isolate CDC / Honduras)) (UniProt Q27743); test: PfLDH activity inhibition – cell lysate, 3D7 strain, counter-screen for P. falciparum growth inhibition project (AID 2304);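 note: 0% = vehicle and 100% = reference inhibitor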; settings: P. falciparum 3D7 crude extract, LDH APAD/NBT absorbance; at 2 µM; stronger effect = higher value
[4] = inhibition of 3D7 malaria parasite growth – strain 3D7 (AID 2306);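 note: 0% = DMSO wells and 100% = chloroquine plus artemisinin control wells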; settings: P. falciparum 3D7 erythrocytic growth, LDH absorbance, 72 h; at 2 µM; stronger effect = higher value
[5] = target: Calcium-dependent protein kinase 1 (Plasmodium falciparum (isolate 3D7)) (UniProt P62344); test: PfCDPK1 kinase inhibitors, biochemical, TCAMS library (AID 1159585; cut-off not given, nearly all actives have IC50 up to about 0.98 µM;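 note: inhibitors leave more ATP so luminescence rises with inhibition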); settings: recombinant PfCDPK1, Kinase-Glo ATP depletion luminescence
[6] = target: Plasmodium falciparum protein kinase 6 (PK6, PF3D7_1337100) (UniProt Q8IDW1); test: PfPK6 kinase inhibitors, biochemical, TCAMS library (AID 1159586); settings: recombinant PfPK6, Kinase-Glo ATP depletion luminescence
[7] = target: Protein kinase 7 (PK7), Plasmodium falciparum 3D7 (PF3D7_0213400) (UniProt Q7YTF7); test: inhibition of Plasmodium PK7 catalytic activity – biochemical, TCAMS antimalarial set, Kinase-Glo luminescence (AID 1159587); settings: recombinant PfPK7, Kinase-Glo ATP depletion luminescence
[8] = target: Calcium-dependent protein kinase 4 (Plasmodium falciparum (isolate 3D7)) (UniProt Q8IBS5); test: PfCDPK4 kinase inhibitors, biochemical, TCAMS library (AID 1159588; cut-off not given, nearly all actives have IC50 up to about 0.91 µM); settings: recombinant PfCDPK4, Kinase-Glo ATP depletion luminescence
Sequence of Calcium-dependent protein kinase 4 (Plasmodium falciparum (isolate 3D7)) (Q8IBS5 whole entry, looked up): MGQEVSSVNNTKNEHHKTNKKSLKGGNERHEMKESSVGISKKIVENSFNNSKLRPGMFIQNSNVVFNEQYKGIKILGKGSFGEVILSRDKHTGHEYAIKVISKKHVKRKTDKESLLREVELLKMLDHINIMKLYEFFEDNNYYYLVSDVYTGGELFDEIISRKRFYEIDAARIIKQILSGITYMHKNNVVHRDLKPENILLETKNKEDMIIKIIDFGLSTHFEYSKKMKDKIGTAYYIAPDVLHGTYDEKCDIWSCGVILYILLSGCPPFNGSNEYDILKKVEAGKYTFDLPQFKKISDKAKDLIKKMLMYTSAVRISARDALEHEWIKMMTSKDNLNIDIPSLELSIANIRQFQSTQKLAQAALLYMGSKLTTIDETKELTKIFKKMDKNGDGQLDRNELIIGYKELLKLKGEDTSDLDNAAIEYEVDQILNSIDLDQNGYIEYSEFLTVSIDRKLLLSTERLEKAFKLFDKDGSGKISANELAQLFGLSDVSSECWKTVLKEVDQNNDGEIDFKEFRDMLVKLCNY

Sequence of L-lactate dehydrogenase (Plasmodium falciparum (isolate CDC / Honduras)) (Q27743 whole entry, looked up): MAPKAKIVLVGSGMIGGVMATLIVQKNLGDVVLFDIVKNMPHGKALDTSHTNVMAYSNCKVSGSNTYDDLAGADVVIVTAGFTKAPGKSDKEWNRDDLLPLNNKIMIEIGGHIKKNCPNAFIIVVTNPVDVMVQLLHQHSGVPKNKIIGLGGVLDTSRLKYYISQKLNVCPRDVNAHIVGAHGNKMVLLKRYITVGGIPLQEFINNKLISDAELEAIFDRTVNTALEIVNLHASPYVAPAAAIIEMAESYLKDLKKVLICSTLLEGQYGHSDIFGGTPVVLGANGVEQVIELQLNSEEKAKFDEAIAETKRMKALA
Sequence of Plasmodium falciparum protein kinase 6 (PK6, PF3D7_1337100) (Q8IDW1 1-305): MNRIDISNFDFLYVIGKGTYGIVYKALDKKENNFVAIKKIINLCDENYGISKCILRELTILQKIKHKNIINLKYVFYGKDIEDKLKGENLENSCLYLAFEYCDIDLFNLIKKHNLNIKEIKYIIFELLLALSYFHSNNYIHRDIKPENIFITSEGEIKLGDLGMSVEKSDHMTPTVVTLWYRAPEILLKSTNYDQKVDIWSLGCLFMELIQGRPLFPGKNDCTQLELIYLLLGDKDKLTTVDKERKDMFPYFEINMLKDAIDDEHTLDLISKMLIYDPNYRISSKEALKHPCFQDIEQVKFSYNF
Sequence of Protein kinase 7 (PK7), Plasmodium falciparum 3D7 (PF3D7_0213400) (Q7YTF7 1-343): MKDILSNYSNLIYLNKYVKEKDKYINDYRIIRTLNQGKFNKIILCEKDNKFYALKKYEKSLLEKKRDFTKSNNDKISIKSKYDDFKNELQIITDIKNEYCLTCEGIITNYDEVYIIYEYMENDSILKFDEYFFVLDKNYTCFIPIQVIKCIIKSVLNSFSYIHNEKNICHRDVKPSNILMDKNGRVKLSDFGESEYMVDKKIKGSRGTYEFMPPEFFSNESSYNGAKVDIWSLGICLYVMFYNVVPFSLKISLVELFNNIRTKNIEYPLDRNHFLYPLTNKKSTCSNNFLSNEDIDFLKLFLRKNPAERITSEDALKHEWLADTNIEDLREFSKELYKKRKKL
Sequence of Calcium-dependent protein kinase 1 (Plasmodium falciparum (isolate 3D7)) (P62344 whole entry, looked up): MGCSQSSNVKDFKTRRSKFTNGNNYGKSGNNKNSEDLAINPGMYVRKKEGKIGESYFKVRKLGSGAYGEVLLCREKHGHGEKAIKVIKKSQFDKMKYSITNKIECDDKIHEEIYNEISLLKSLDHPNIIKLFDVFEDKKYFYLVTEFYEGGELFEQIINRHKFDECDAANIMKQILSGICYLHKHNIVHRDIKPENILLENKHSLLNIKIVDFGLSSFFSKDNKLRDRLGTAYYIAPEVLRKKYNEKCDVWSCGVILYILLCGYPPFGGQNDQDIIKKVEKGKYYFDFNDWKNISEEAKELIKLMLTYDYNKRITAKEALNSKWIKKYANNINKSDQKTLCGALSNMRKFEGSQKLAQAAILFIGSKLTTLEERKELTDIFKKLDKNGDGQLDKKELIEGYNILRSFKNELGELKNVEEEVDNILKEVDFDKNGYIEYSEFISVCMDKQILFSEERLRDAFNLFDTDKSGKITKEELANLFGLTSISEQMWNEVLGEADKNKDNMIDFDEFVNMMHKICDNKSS

SMILES | growth inhibition [1] | inhibition [2] | inhibition [3] | growth inhibition [4] | outcome [5] | outcome [6] | outcome [7] | outcome [8]
CN1CC=C(c2c[nH]c3ccc(Sc4ccccc4)cc23)CC1 | 99% (active) | 36% (inactive) | -2% (inactive) | 98% (active) | inactive | inactive | inactive | inactive
O=C(/C=C/c1ccc(Cl)c(Cl)c1)NCCC1CCC(N2CCC(c3c[nH]c4ccc(O)cc34)CC2)CC1 (centres undefined) | 3% (inactive) | 19% (inactive) | -7% (inactive) | 102% (active) | inactive | inactive | inactive | inactive
O=C(C=Cc1ccccc1C(F)(F)F)NC1CCC(CN2CCC(c3c[nH]c4ccccc34)CC2)CC1 (centres undefined) | 47% (inactive) and 90% (active) | 47% (inactive) and 73% (active) | -1% (inactive) and 1% (inactive) | 102% (active) | inactive | inactive | inactive | inactive
Cc1cccc(C(=O)Nc2ccnc(N(C)C3CCN(Cc4cccc(O)c4)CC3)c2)c1 | 62% (active) | 5% (inactive) | -1% (inactive) | 89% (active) | inactive | inactive | inactive | inactive
COc1cc(NC(=O)c2nn(CCCN3CCC4(CC3)C(=O)NCN4c3ccccc3)cc2-c2ccc(Cl)c(Cl)c2)cc(OC)c1OC | 75% (active) | -4% (inactive) | 1% (inactive) | 97% (active) | inactive | inactive | inactive | inactive
Cc1nc(C)c(-c2ccc(Oc3ccc(OC(F)(F)F)cc3)cc2)c(OC(=O)N(CCNC(C)C)C(C)C)c1Br | 97% (active) | 35% (inactive) | -2% (inactive) | 98% (active) | inactive | inactive | inactive | inactive
CC(=O)Nc1ccc(CN2CCC(N(C)c3cc(NC(=O)c4ccc(F)cc4)ccn3)CC2)cc1 | 5% (inactive) | 0% (inactive) | -1% (inactive) | 95% (active) | inactive | inactive | inactive | inactive
Cc1ccc(CC(C)NCC(O)c2cccc(Cl)c2)cc1F (centres undefined) | 88% (active) | 1% (inactive) | -2% (inactive) | 95% (active) | inactive | inactive | inactive | inactive
NCc1ccc(-c2ccccc2CN(C(=O)Nc2ccccc2)C2CCN(Cc3ccccc3)CC2)cc1 | 35% (inactive) | 36% (inactive) | 3% (inactive) | 100% (active) | inactive | inactive | inactive | inactive
CC[C@H]1CN2CC[C@H]1C[C@H]2[C@H](O)c1cc(-c2ccc(C)cc2)nc2ccc(OC)cc12 | 99% (active) | 22% (inactive) | 6% (inactive) | 99% (active) | inactive | inactive | inactive | inactive
CC[C@H]1CN2CC[C@@H]1C[C@H]2[C@H](O)c1ccnc2ccc(Cl)cc12 | 98% (active) | -3% (inactive) | 2% (inactive) | 100% (active) | inactive | inactive | inactive | inactive
CCCCCCCn1c(=O)c(C(=O)Nc2c(C)cccc2C)c(O)c2ccccc21 | 42% (inactive) | 6% (inactive) | -2% (inactive) | 90% (active) | inactive | inactive | inactive | inactive
C[C@H](Cc1ccc(OCCCCCCOc2ccccc2)cc1)NC[C@@H](O)c1cc(Br)no1 | 70% (active) | 21% (inactive) | 5% (inactive) | 94% (active) | inactive | inactive | inactive | inactive
O=C(NC1CCC(CN2CCC(c3c[nH]c4ccccc34)CC2)CC1)c1cc2ccccc2o1 (centres undefined) | 14% (inactive) | 34% (inactive) | 4% (inactive) | 94% (active) | inactive | inactive | inactive | inactive
CC[C@H]1CN2CC[C@H]1C[C@@H]2[C@@H](O)c1cc(Cl)nc2ccc(OC)cc12 | 82% (active) | -9% (inactive) | -2% (inactive) | 98% (active) | inactive | inactive | inactive | inactive
CCCCCC(C)C(C)c1cc(O)c2c3c(c(=O)oc2c1)CN(Cc1ccccc1)CC3 (centres undefined) | 47% (inactive) | 4% (inactive) | -2% (inactive) | 99% (active) | inactive | inactive | inactive | inactive
CSc1nccc(-c2ccc(S(=O)(=O)NC3CCC(CN4CCC(c5c[nH]c6ccccc56)CC4)CC3)s2)n1 (centres undefined) | 67% (active) and 33% (inactive) | 36% (inactive) and 61% (active) | -1% (inactive) and 4% (inactive) | 101% (active) | inactive | inactive | inactive | inactive
O=C(NC1CCC(CN2CCC(c3c[nH]c4ccccc34)CC2)CC1)[C@H]1Cc2ccccc2CN1 (some centres undefined) | 35% (inactive) | 29% (inactive) | 3% (inactive) | 89% (active) | inactive | inactive | inactive | inactive
O=C(/C=C/c1ccc(O)cc1)NC1CCC(CN2CCC(c3c[nH]c4ccccc34)CC2)CC1 (centres undefined) | 51% (active) | 21% (inactive) | -7% (inactive) | 99% (active) | inactive | inactive | inactive | inactive

SMILES | growth inhibition [1] | inhibition [2] | inhibition [3] | growth inhibition [4] | outcome [5] | outcome [6] | outcome [7] | outcome [8]
COc1ccc(CC(C)NCC(O)c2cccc(Br)c2)cc1 (centres undefined) | 93% (active) | 10% (inactive) | -1% (inactive) | 99% (active) | inactive | inactive | inactive | inactive
c1ccc2c(NCCCCCCNc3c4c(nc5ccccc35)CCCC4)c3c(nc2c1)CCCC3 | 51% (active) | 90% (active) | 3% (inactive) | 100% (active) | inactive | inactive | inactive | inactive
CC[C@H]1CN2CC[C@H]1C[C@H]2[C@H](O)c1cc(-c2ccccc2C)nc2ccc(OC)cc12 | 98% (active) | 16% (inactive) | 2% (inactive) | 100% (active) | inactive | inactive | inactive | inactive
CC(C)CNCc1ccc(-c2cccc(CN(C(=O)CCC3CCCC3)C3CCN(Cc4ccccc4)CC3)c2)cc1 | 92% (active) | 62% (active) | -7% (inactive) | 101% (active) | inactive | inactive | inactive | inactive
CCOC(C(=O)OCC1CCCN1C)(c1ccccc1)c1ccccc1 (centres undefined) | 3% (inactive) | 13% (inactive) | 6% (inactive) | 97% (active) | inactive | inactive | inactive | inactive
COCCNCc1cccc(-c2ccccc2CN(C(=O)Nc2ccccc2)C2CCN(Cc3ccccc3)CC2)c1 | 51% (active) | 30% (inactive) | 1% (inactive) | 96% (active) | inactive | inactive | inactive | inactive
COC(=O)c1ccc(C[C@@H](C)NC[C@H](O)c2cccc(OCc3ccccc3)c2)cc1 | 37% (inactive) | 11% (inactive) | 1% (inactive) | 86% (active) | inactive | inactive | inactive | inactive
Cc1ccc(C2(O)C[C@H]3CC[C@@H](C2)N3C)cc1 (some centres undefined) | 16% (inactive) | -6% (inactive) | -4% (inactive) | 92% (active) | inactive | inactive | inactive | inactive
O=C(c1cc(C(F)(F)F)cc(C(F)(F)F)c1)N1CC[C@H](CCN2CCC3(CC2)C(=O)NCN3c2ccccc2)C[C@H]1Cc1ccc(Cl)c(Cl)c1 | 77% (active) | 19% (inactive) | -4% (inactive) | 100% (active) | inactive | inactive | inactive | inactive
CC(C)CN1CCC(N(C)c2cc(NC(=O)c3cccc(F)c3)ccn2)CC1 | 10% (inactive) | 8% (inactive) | -1% (inactive) | 97% (active) | inactive | inactive | inactive | inactive
COc1cc(C(=O)NC2CCC(CN3CCC(c4c[nH]c5ccccc45)CC3)CC2)cc(Cl)n1 (centres undefined) | 45% (inactive) | 33% (inactive) | -1% (inactive) | 99% (active) | inactive | inactive | inactive | inactive
COCCNCc1cccc(-c2cccc(CN(C(=O)Nc3ccccc3)C3CCN(Cc4ccccc4)CC3)c2)c1 | 65% (active) | 28% (inactive) | -1% (inactive) | 100% (active) | inactive | inactive | inactive | inactive
O=C(C=Cc1ccc(-c2ccccc2)cc1)NC1CCC(CN2CCC(c3c[nH]c4ccccc34)CC2)CC1 (centres undefined) | 85% (active) and 98% (active) | 43% (inactive) and 97% (active) | -7% (inactive) | 101% (active) | inactive | inactive | inactive | inactive
CN1CC=C(c2c[nH]c3ccc(OCc4ccccc4)cc23)CC1 | 97% (active) | -2% (inactive) | -2% (inactive) | 95% (active) | inactive | inactive | inactive | inactive
Cc1ccccc1CNCC(O)c1cccc(C(F)(F)F)c1 (centres undefined) | 77% (active) | 5% (inactive) | -4% (inactive) | 99% (active) | inactive | inactive | inactive | inactive
C#CCN1CCC2=C(C1)c1c(O)cc(C(C)C(C)CCc3ccc(F)cc3)cc1OC2(C)C (centres undefined) | 99% (active) | 10% (inactive) | 3% (inactive) | 100% (active) | inactive | inactive | inactive | inactive
C/C=C1\CN2CC[C@H]1C[C@H]2[C@H](O)c1ccnc2ccc(O)cc12 | -1% (inactive) | -15% (inactive) | -3% (inactive) | 98% (active) | inactive | inactive | inactive | inactive
Fc1ccc2[nH]cc(CCN3CCC(CNCc4ccccc4)CC3)c2c1 | 94% (active) | 67% (active) | 4% (inactive) | 100% (active) | inactive | inactive | inactive | inactive
O=C1Nc2cccc3c2C1(CCCCN1CC=C(c2c[nH]c4ncccc24)CC1)CCC3 (centres undefined) | 80% (active) | 11% (inactive) | -5% (inactive) | 92% (active) | inactive | inactive | inactive | inactive

Reference: PubChem BioAssay
